Results: PubChem BioAssay (Tox21)
Results filed as inconclusive are left out. The source made the active and inactive calls. Unless noted, calls follow the shape of the full dose curve.

Key:
[1] = Nuclear factor erythroid 2-related factor 2/antioxidant responsive element (Nrf2/ARE) small molecule agonists: qHTS cell viability counter screen in human keratinocytes (AID 1919968; active = well fitted curve in the direction sought with a large enough effect in the repeat runs; an effect the other way counts as inactive or inconclusive; also: nearly all actives have a fitted effect of over 55% in size)
In short: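 Fluorescence read-out from CellTiter-Fluor after 1 h at 37 C. Wells held HaCaT-derived ARE-luciferase reporter cells (1,500/well) treated 23 h with DMSO-dissolved compounds. Run in the same wells as the luciferase agonist read.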

[2] = Nuclear factor erythroid 2-related factor 2/antioxidant responsive element (Nrf2/ARE) small molecule agonists: luciferase reporter gene qHTS assay in human keratinocytes (AID 1919969); also: nearly all actives have a fitted effect of over 35% in size
[3] = biological target: Gonadotropin-releasing hormone receptor (Homo sapiens) (UniProt P30968); assay: Human gonadotropin-releasing hormone receptor (GnRHR) small molecule agonists, calcium flux assay in GnRHR-HEK293 cells (AID 1920063); also: nearly all actives have a fitted effect of over 35% in size
Chain of Gonadotropin-releasing hormone receptor (Homo sapiens) (P30968 whole entry, looked up): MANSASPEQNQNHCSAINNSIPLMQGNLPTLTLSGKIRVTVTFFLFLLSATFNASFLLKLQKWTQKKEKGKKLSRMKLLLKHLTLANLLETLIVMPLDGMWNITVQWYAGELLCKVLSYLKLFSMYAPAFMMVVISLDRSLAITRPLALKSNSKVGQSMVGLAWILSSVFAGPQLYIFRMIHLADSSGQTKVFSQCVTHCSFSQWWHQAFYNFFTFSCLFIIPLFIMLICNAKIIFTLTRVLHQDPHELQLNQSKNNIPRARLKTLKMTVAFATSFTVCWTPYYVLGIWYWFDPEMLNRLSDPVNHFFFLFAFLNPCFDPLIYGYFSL
In short: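 Calcium-dye fluorescence, Ex/Em=480/540, recorded every 1 sec over 3 min after compound addition to GnRHR-HEK293 cells. Cells had been seeded 18 hours earlier and dye-loaded for 1 hour at 37 C. Fifteen concentrations, triplicates.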

[4] = biological target: KiSS-1 receptor (Homo sapiens) (UniProt Q969F8); assay: Human kisspeptin (KISS1R) small molecule agonists, calcium flux assay in KISS1R-HEK293 cells (AID 1920064; active = well fitted curve in the direction sought with a large enough effect in the repeat runs; an effect the other way counts as inactive or inconclusive)
Chain of KiSS-1 receptor (Homo sapiens) (Q969F8 whole entry, looked up): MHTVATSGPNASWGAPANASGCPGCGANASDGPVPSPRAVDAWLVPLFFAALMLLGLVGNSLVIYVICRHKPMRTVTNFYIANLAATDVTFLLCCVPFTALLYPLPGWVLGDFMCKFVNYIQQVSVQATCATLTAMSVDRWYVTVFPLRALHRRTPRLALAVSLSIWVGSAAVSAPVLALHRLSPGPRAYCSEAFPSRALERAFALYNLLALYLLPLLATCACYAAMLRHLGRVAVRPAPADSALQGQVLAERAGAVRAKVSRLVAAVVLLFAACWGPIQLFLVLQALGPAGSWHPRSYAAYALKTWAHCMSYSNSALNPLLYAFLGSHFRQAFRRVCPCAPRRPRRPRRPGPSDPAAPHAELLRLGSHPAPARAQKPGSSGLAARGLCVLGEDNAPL
In short: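 Calcium flux read-out: kinetic fluorescence at Ex/Em=480/540, 1 s intervals over 3 min, after pin-tool compound addition to dye-loaded KISS1R-HEK293 cells. Fifteen concentrations, triplicates.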

[5] = G protein-coupled receptor (GPCR) small molecule agonists, calcium flux assay: HEK293 wild type cell line counter screen (AID 1920065)
In short: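 Agonist mode; 18 h seeding at 37 C, 1 h dye load at 37 C; compounds pinned from DMSO, ATP as positive control; kinetic fluorescence 480/540 nm, 3 min, 1 s reads; 15 concentrations, triplicate.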

[6] = p53 small molecule agonists, cell-based qHTS assay with human liver microsomes (AID 1963577);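 also: p53 response element beta-lactamase reporter cells with liver microsomes plus NADPH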
In short: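 With metabolic activation: human liver microsomes (0.5 mg/mL final) plus NADPH (0.5 mg/mL final) added alongside compounds to p53RE-bla cells; 16 h 37 C exposure; beta-lactamase read by LiveBLAzer fluorescence.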

[7] = p53 small molecule agonists, cell-based qHTS assay with rat liver microsomes (AID 1963578)
In short: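 Metabolic activation by rat liver microsomes and NADPH, each 0.5 mg/mL final, added right after compounds to p53RE-bla reporter cells (4,000/well, plated 5 h earlier). 16 h at 37 C, then LiveBLAzer substrate for 2 h at room temperature in the dark; fluorescence read-out.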

[8] = p53 small molecule agonists, cell-based qHTS assay with human liver microsomes: qHTS cell viability counter screen (AID 1963579); also: nearly all actives have a fitted effect of over 45% in size
In short: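 Metabolic activation used human liver microsomes and NADPH, both 0.5 mg/mL final, over 16 hours at 37 C on p53RE-bla cells (4,000/well). Cytotoxicity measured by CellTiter-Glo luminescence, 30 min at room temperature.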

[9] = p53 small molecule agonists, cell-based qHTS assay with rat liver microsomes: qHTS cell viability counter screen (AID 1963580); also: nearly all actives have a fitted effect of over 45% in size
In short: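 Rat liver microsome (0.5 mg/mL final) and NADPH (0.5 mg/mL final) co-incubation with compounds for 16 h at 37 C on HCT-116 p53RE-bla cells; cytotoxicity taken from intracellular ATP luminescence.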

[10] = p53 small molecule agonists, cell-based qHTS assay: qHTS cell viability counter screen (AID 1963581); also: nearly all actives have a fitted effect of over 45% in size
In short: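 Cytotoxicity read-out: ATP-based luminescence (CellTiter-Glo, 30 min RT) measured in the same wells as the p53 reporter assay, HCT-116 p53RE-bla cells, 16 h compound exposure at 37 C.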

[11] = p53 small molecule agonists, cell-based qHTS assay (AID 1963582; active = well fitted activation curve with a large enough effect in the signal ratio in the repeat runs, not every such curve was filed as active; the % refers to the signal ratio)
In short: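 Fluorescence intensity read-out of a beta-lactamase reporter under a p53 response element. Cells were exposed to DMSO-dissolved compounds for 16 h at 37 C, then developed with FRET substrate for 2 h at RT.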

[12] = biological target: 5-hydroxytryptamine receptor 2A (Homo sapiens) (UniProt P28223); assay: 5-hydroxytryptamine receptor 2A (HTR2A) small molecule antagonists, cell-based qHTS assay (AID 1963586); also: nearly all actives have a fitted effect of over 45% in size
Chain of 5-hydroxytryptamine receptor 2A (Homo sapiens) (P28223 whole entry, looked up): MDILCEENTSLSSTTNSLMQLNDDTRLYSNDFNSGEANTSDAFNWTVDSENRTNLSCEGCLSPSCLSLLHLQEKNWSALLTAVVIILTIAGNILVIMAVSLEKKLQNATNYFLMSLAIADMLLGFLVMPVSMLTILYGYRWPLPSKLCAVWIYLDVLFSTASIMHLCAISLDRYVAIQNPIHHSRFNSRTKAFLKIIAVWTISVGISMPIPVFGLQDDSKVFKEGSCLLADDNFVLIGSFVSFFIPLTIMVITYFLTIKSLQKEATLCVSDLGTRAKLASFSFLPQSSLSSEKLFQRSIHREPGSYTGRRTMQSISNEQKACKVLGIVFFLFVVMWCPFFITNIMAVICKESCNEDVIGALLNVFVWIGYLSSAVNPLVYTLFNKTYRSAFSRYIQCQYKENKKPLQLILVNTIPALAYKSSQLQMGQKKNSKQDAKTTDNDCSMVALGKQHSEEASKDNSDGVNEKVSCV
In short: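 CHO cells stably expressing human HTR2A were plated for 18 h at 37 C, then loaded with calcium dye for 1 h. Compounds were preincubated 5 min at room temperature before DOI (4 nM solution) was added. Kinetic fluorescence was read for 3 min.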

[13] = biological target: 5-hydroxytryptamine receptor 2A (Homo sapiens) (UniProt P28223); assay: 5-hydroxytryptamine receptor 2A (HTR2A) small molecule agonists, cell-based qHTS assay (AID 1963587); also: nearly all actives have a fitted effect of over 30% in size
In short: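 Kinetic calcium-flux fluorescence (2 min, 1 sec intervals) after compound addition in agonist mode. HTR2A-CHO cells were cultured 18 h, then dye-loaded 1 h at 37 C.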

[14] = biological target: Muscarinic acetylcholine receptor M1 (Homo sapiens) (UniProt P11229); assay: Cholinergic receptor muscarinic 1 (CHRM1) small molecule antagonists, cell-based qHTS assay (AID 1963588); also: nearly all actives have a fitted effect of over 40% in size; also: potency is read from the fitted curve at half-maximal effect
Chain of Muscarinic acetylcholine receptor M1 (Homo sapiens) (P11229 whole entry, looked up): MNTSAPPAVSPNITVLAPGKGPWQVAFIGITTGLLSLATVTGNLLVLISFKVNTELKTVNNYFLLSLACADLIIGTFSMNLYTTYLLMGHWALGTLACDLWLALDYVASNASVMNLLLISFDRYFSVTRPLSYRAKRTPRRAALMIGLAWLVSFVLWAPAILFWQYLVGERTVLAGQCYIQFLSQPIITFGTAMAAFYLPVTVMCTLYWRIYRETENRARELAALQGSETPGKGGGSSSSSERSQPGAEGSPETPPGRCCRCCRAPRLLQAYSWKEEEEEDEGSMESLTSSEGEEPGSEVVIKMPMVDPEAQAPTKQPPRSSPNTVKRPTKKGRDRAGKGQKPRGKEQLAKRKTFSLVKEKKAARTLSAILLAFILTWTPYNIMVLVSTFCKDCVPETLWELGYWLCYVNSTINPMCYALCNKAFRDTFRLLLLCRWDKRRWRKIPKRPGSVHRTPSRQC
In short: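 Compounds were tested at 15 concentrations in three independent runs. Dye-loaded CHRM1-CHO cells were exposed 5 min at room temperature before stimulation by acetylcholine added at 50nM. Intracellular calcium was read kinetically on FDSS for 3 min.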

[15] = biological target: Muscarinic acetylcholine receptor M1 (Homo sapiens) (UniProt P11229); assay: Cholinergic receptor muscarinic 1 (CHRM1) small molecule agonists, cell-based qHTS assay (AID 1963589); also: nearly all actives have a fitted effect of over 35% in size
In short: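 Calcium flux read-out: kinetic fluorescence at 1 sec intervals after pin-tool compound addition to dye-loaded CHRM1-CHO cells (human M1). Agonist mode; 15 concentrations tested in triplicate independent runs.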

[16] = cAMP Responsive Elements (CRE) small molecule agonists, cell-based qHTS assay (AID 1963590)
In short: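 Beta-lactamase reporter readout: LiveBLAzer B/G FRET substrate, 2 h at room temperature, added after 3 h compound treatment of CRE-bla HEK 293T cells at 37 C/5% CO2.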

[17] = cAMP Responsive Elements (CRE) small molecule antagonists, cell-based qHTS assay (AID 1963591; active = well fitted inhibition curve with a large enough effect in the signal ratio in the repeat runs, not every such curve was filed as active; the % refers to the signal ratio)
In short: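 HEK293T CRE-bla; 18 h preincubation; compound pin-transfer; NKH477 0.25 uM final, 3 h, 37 C; LiveBLAzer FRET substrate 2 h RT.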

[18] = biological target: D(2) dopamine receptor (Homo sapiens) (UniProt P14416); assay: Dopamine D2 receptor (DRD2) small molecule antagonists, cell-based qHTS assay (AID 1963595; active = well fitted inhibition curve with a large enough effect in the signal ratio in the repeat runs, with a control signal flat; the % refers to the signal ratio)
Chain of D(2) dopamine receptor (Homo sapiens) (P14416 whole entry, looked up): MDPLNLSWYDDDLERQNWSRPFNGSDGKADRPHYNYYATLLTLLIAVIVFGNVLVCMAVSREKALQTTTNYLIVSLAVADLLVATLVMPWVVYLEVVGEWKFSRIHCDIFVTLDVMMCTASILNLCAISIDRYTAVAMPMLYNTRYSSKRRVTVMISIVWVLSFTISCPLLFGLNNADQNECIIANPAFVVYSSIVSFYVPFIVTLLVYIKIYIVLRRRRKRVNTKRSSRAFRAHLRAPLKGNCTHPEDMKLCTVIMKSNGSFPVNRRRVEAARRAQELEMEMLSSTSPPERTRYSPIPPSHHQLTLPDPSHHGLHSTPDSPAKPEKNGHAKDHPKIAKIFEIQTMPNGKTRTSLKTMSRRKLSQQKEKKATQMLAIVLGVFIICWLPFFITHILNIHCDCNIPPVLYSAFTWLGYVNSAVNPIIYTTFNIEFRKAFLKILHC
In short: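 HEK293 cells stably expressing DRD2 were preincubated with 0.1 mM Ro20-1724, then with compound for 10 min at room temperature. Cells were stimulated with 200 nM NKH477 plus 12 nM quinpirole for 30 min, and cAMP was read by HTRF.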

[19] = biological target: Beta-2 adrenergic receptor (Homo sapiens) (UniProt P07550); assay: Adrenergic beta2 receptor (ADRB2) small molecule antagonists, cell-based qHTS assay (AID 1963592); also: series mostly up to about 92 µM; nearly all actives have a fitted effect of over 50% in size
Chain of Beta-2 adrenergic receptor (Homo sapiens) (P07550 whole entry, looked up): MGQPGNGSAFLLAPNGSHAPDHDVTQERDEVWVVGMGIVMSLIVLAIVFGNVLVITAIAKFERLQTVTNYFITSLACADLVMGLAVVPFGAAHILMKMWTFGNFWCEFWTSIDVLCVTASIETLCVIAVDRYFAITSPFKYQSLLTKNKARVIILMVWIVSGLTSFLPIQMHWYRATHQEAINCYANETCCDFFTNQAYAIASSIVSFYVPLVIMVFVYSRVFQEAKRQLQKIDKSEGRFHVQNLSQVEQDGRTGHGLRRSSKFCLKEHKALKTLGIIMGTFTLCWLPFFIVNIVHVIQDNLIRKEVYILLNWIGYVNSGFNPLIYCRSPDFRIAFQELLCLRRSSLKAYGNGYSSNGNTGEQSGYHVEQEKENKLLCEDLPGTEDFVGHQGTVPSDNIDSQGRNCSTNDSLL
In short: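 Assay format: CHO-ADRB2 cells, 18-20hr seeding at 37C/5% CO2, then compound plus 1nM isoproterenol agonist mix for 0.5hr RT. Homogeneous time-resolved fluorescence cAMP detection after 1hr, expressed as 665/615 nm ratio.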

[20] = biological target: D(2) dopamine receptor (Homo sapiens) (UniProt P14416); assay: Dopamine D2 receptor (DRD2) small molecule agonists, cell-based qHTS assay (AID 1963594); also: nearly all actives have a fitted effect of over 35% in size
In short: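 cAMP accumulation in DRD2-HEK293 cells measured by HTRF after 1 h detection; compounds added 10 min before NKH477 (200nM […]) forskolin-analogue stimulation, 30 min at room temperature, with Ro20-1724 present at 0.1 mM final.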

Measured: Potency

COc1ccccc1N1CCN(CCCNc2cc(=O)n(C)c(=O)n2C)CC1
active: [14] 10.3 µM
not listed: [19] | [20]
inactive: all other assays above

CCc1cccc(CC)c1N(COC)C(=O)CS(=O)(=O)O
not listed: [17] | [20]
inactive: all other assays above

COc1ccc2nc(SCc3ncc(C)c(OC)c3C)[nH]c2c1
not listed: [17]
inactive: all other assays above

CC(C)(Oc1ccc(Cl)cc1)C(=O)OCCCOC(=O)C(C)(C)Oc1ccc(Cl)cc1
not listed: [17] | [18]
inactive: all other assays above

COc1cc(C)ccc1O
not listed: [17] | [19]
inactive: all other assays above

C[Si]1(C)N[Si](C)(C)N[Si](C)(C)N1
not listed: [17] | [20]
inactive: all other assays above

COc1ccc(/C(C)=C/C(=O)O)c(OC)c1
not listed: [17]
inactive: all other assays above
